Results taken from PubChem BioAssay AID371 (SRMLSC, 2006).
About 280 (8.5%) of roughly 3,300 compounds were called active. Many of the other results were omitted from the sample, so actives are more common in it than they were. Values without a mark were called inactive.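 Rule for the calls: active = mean growth inhibition over the two runs of 50% or more; inactive = mean growth inhibition under 50%.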

Test: A549 NSCLC cell proliferation inhibitors – ATP luminescence, human non-small cell lung line, primary screen (AID 371);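 note: compound exposure lasted 72 h before the ATP read; 0% = untreated cell signal and 100% = no luminescence left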
Conditions: at 10 µM, active compounds read high
`O=c1[nH]c(=O)n(Cc2ccco2)c(O)c1C=NCc1ccc2c(c1)OCO2` showed a growth inhibition of 18.1%.
Molecule `CN1CCc2c(c(N3CCCCC3)nc3n[nH]c(N)c23)C1` has a growth inhibition of 0.74%.
In the case of `Cc1c2ccncc2c(C)c2c1[nH]c1ccccc12`, the growth inhibition is reported as 95% (active).
In the case of `CCC(=NCCN1CCCCC1)c1c(O)n(C)c(=O)n(C)c1=O`, the growth inhibition is reported as -4.37%.
In the case of `O=C(Nc1ccncc1)c1c(O)c2ccccc2n(Cc2ccccc2)c1=O`, the growth inhibition is reported as 68.1% (active).
`C=CCn1c(O)c(C=Nc2ccc(N(CC)CC)cc2)c(=O)[nH]c1=O` showed a growth inhibition of 4.7%.
Molecule `OC(Cc1ccccc1)(c1ccccc1)C1CN2CCC1CC2` (stereo not drawn) has a growth inhibition of 34.4%.
`O=c1[nH]c(=O)n(-c2cccc(Cl)c2)c(O)c1C=NCCN1CCCCC1` gave a growth inhibition of 4.68%.
`CC(=NCCO)c1c(O)n(C)c(=O)n(C)c1=O` gave a growth inhibition of -4.52%.
Work on `CN1CCc2nc(SCC(=O)OC(C)(C)C)c(C#N)cc2C1` yielded a growth inhibition of 25.1%.
For `C[C@H]1CCC/C=C/C2C[C@H](O)CC2[C@H](O)/C=C/C(=O)O1` (stereo partly drawn), the growth inhibition was 76% (active).
Molecule `Cc1c(N=Cc2c(O)n(Cc3ccco3)c(=O)[nH]c2=O)c(=O)n(-c2ccccc2)n1C` has a growth inhibition of -0.44%.
With `C[C@H]1CCCC(=O)CCCCCc2cc(O)cc(O)c2C(=O)O1` the growth inhibition was 52.1% (active).
For `COc1cccc(CN2CCN(C(=O)COc3ccc4ccccc4c3)CC2)c1`, the growth inhibition was 33.9%.
With `CCC(=NCCOc1ccc(Cl)cc1)c1c(O)n(C)c(=O)n(C)c1=O` the growth inhibition was 55.2% (active).
Work on `CCCCC1(CN2CCCC2=O)C(=O)NC(=O)NC1=O` yielded a growth inhibition of 3.02%.
In the case of `CC(=O)C1(c2ccccc2)CCNCC1`, the growth inhibition is reported as 2.01%.
In the case of `CCN(CC)CCCNC(=O)c1c(O)c2ccccc2n(Cc2ccccc2)c1=O`, the growth inhibition is reported as 91.6% (active).
With `OCCOCC#CCN1CCOCC1` the growth inhibition was 0.81%.
In the case of `O=C(COc1ccc2ccccc2c1)N1CCN(C2CCN(Cc3ccccc3)CC2)CC1`, the growth inhibition is reported as 36.9%.
With `c1ccc(Cn2ccnc2)cc1` the growth inhibition was 8.97%.
In the case of `CCN(CC)CCCC(C)N=C(c1ccccc1)c1c(O)n(C)c(=O)n(C)c1=O` (stereo not drawn), the growth inhibition is reported as 7.06%.
With `CC1CN=C(Nc2ccc(N(C)C)cc2)S1` (stereo not drawn) the growth inhibition was 0.47%.
With `C[C@@]1(CO)[C@H](O)CC[C@@]2(C)[C@H]1CC[C@H]1C[C@@H]3C[C@@]12CC[C@]3(O)CO` the growth inhibition was 69.6% (active).
Molecule `Cn1c(O)c(C=NCCCNC2CCCCC2)c(=O)n(C)c1=O` has a growth inhibition of 0.52%.
In the case of `CC1=C(C(=O)OC(C)C)[C@]2(C(=O)N(CC(N)=O)c3ccccc32)C(C#N)=C(N)O1`, the growth inhibition is reported as 5.06%.
In the case of `Clc1ccc(CSC(Cn2ccnc2)c2ccc(Cl)cc2Cl)cc1` (stereo not drawn), the growth inhibition is reported as 93.2% (active).
`O=c1[nH]c(O)c(C=NC2CCN(Cc3ccccc3)CC2)c(=O)[nH]1` showed a growth inhibition of 6%.
Molecule `CCOC(=O)c1cc(C)n(CCc2cnc[nH]2)c1C` has a growth inhibition of 9.02%.
For `Clc1ccc(COC(Cn2ccnc2)c2ccc(Cl)cc2Cl)c(Cl)c1` (stereo not drawn), the growth inhibition was 92.5% (active).
With `O=c1[nH]c(=O)n(C2CCCCC2)c(O)c1C=NCCCn1ccnc1` the growth inhibition was 3.81%.
For `COc1ccc2[nH]cc(CCN(C)C)c2c1`, the growth inhibition was 1.86%.
With `c1ccc2c(c1)[nH]c1cnccc12` the growth inhibition was -5.8%.
For `COc1ccc(C(=O)CN2CCOCC2)cc1F`, the growth inhibition was 16%.
For `COc1cccc(-n2c(C)nc3ccccc3c2=O)c1`, the growth inhibition was 9.28%.
`O=P(c1ccccc1)(c1ccccc1)N1CCCCC1` showed a growth inhibition of 8.66%.
In the case of `CCCCSP1(=S)NCCCO1` (stereo not drawn), the growth inhibition is reported as 19.6%.
Work on `CCN(CC)CCN=Cc1c(O)n(CCc2ccccc2)c(=O)[nH]c1=O` yielded a growth inhibition of 2.4%.
For `COc1ccc(C2SCC(=O)Nc3c2c(=O)[nH]n3C2CCCCCC2)cc1` (stereo not drawn), the growth inhibition was 25.3%.
`CCCCCCn1c(O)c(C=NCCN2CCCCC2)c(=O)[nH]c1=O` showed a growth inhibition of -5.08%.
`CCOc1ccccc1-n1c(O)c(C=Nc2ccc(N(CC)CC)cc2)c(=O)[nH]c1=O` gave a growth inhibition of 45.4%.
`COCCOC(=O)C1=C(N)Oc2c(c(=O)oc3ccccc23)[C@@]12C(=O)Nc1ccccc12` gave a growth inhibition of -4.66%.
With `Clc1ccc(COC(Cn2ccnc2)c2ccc(Cl)cc2Cl)cc1` (stereo not drawn) the growth inhibition was 91.6% (active).
For `Cc1ccc2c(c1)[C@@H]1CN(C)CC[C@@H]1N2C(=O)Nc1cccc(C(F)(F)F)c1`, the growth inhibition was 83% (active).
`CCN(CC)c1ccc(N=Cc2c(O)n(-c3ccccc3C)c(=O)[nH]c2=O)cc1` showed a growth inhibition of 29.6%.
With `CCOc1ccc(-n2c(O)c(C=Nc3ccc(N(CC)CC)cc3)c(=O)[nH]c2=O)cc1` the growth inhibition was 9.98%.
`CCCCSP1(=S)NCCCN1` gave a growth inhibition of 2.57%.
For `CCCc1nc2ccccc2c(=O)n1-c1ccccc1OC`, the growth inhibition was -0.02%.
